# Source: article PMC11006913
# Substitutions are numbered along the chain they refer to.
# How the values were obtained:
# Experiment in all cases: PBM; 200 nM protein, PBS
# Conditions in all cases: dsDNA, one strand shown
# HOXC10 [1] = target: HOXC10 (Homo sapiens, UniProt Q9NYD6 254-340)
# HOXD13 [2] = target: HOXD13 (Homo sapiens, UniProt P35453 263-343, T313R)
# HOXD13 [3] = target: HOXD13 (Homo sapiens, UniProt P35453 263-343)
# HOXC10 [4] = target: HOXC10 (Homo sapiens, UniProt Q9NYD6 254-340, K271E)
# HOXD13 [5] = target: HOXD13 (Homo sapiens, UniProt P35453 263-343, T313A)
# NKX2-6 = target: T1, NKX2-6 (Homo sapiens, UniProt A6NCS4 118-204, R150C)
# T1 sequence: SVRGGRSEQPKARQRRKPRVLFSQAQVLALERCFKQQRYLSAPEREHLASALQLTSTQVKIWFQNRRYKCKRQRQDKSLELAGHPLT
# PRRX1 [6] = target: PRRX1 (Homo sapiens, UniProt P54821 80-166, F113S)
# PRRX1 [7] = target: PRRX1 (Homo sapiens, UniProt P54821 80-166)
# ALX1 [8] = target: ALX1 (Homo sapiens, UniProt Q15699 118-204, L144V)
# ALX1 [9] = target: ALX1 (Homo sapiens, UniProt Q15699 118-204, L144R)
# ALX1 [10] = target: ALX1 (Homo sapiens, UniProt Q15699 118-204)
# PAX4 [11] = target: T2, PAX4 (Homo sapiens, UniProt O43316 9-242, R200K)
# T2 sequence: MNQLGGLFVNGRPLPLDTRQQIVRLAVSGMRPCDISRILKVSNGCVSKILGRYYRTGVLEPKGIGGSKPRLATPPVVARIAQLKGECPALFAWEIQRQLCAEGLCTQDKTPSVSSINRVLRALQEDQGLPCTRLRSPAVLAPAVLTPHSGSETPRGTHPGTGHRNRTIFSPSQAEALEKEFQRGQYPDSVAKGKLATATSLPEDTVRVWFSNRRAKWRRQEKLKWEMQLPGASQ
# PAX4 [12] = target: T3, PAX4 (Homo sapiens, UniProt O43316 9-242)
# T3 sequence: T2 sequence with K192R
# PAX4 [13] = target: T4, PAX4 (Homo sapiens, UniProt O43316 9-242, R200Q)
# T4 sequence: T2 sequence with K192Q
# PAX4 [14] = target: T5, PAX4 (Homo sapiens, UniProt O43316 9-242, F177V)
# T5 sequence: T2 sequence with F169V, K192R
# PAX4 [15] = target: T6, PAX4 (Homo sapiens, UniProt O43316 9-242, F177Y)
# T6 sequence: T2 sequence with F169Y, K192R
# PROP1 [16] = target: PROP1 (Homo sapiens, UniProt O75360 56-141)
# PROP1 [17] = target: PROP1 (Homo sapiens, UniProt O75360 56-141, R99H)
# PROP1 [18] = target: PROP1 (Homo sapiens, UniProt O75360 56-141, F88S)
# PAX4 [19] = target: T7, PAX4 (Homo sapiens, UniProt O43316 9-242, R227W)
# T7 sequence: T2 sequence with K192R, R219W
# HOXA2 [20] = target: HOXA2 (Homo sapiens, UniProt O43364 129-215, R185T)
# HOXA2 [21] = target: HOXA2 (Homo sapiens, UniProt O43364 129-215, R185K)
# VAX1 [22] = target: VAX1 (Homo sapiens, UniProt Q5SQQ9 86-172)
# VAX1 [23] = target: VAX1 (Homo sapiens, UniProt Q5SQQ9 86-172, T142I)
# HOXA2 [24] = target: HOXA2 (Homo sapiens, UniProt O43364 129-215, Y150S)
# HOXA2 [25] = target: HOXA2 (Homo sapiens, UniProt O43364 129-215)
# VAX1 [26] = target: VAX1 (Homo sapiens, UniProt Q5SQQ9 86-172, K157R)
# VAX1 (Homo sapiens, UniProt Q5SQQ9 86-172, K157R), sequence (Q5SQQ9 86-172 K157R): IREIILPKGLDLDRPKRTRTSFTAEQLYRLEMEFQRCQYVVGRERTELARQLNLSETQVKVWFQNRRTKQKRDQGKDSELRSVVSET
# HOXD13 (Homo sapiens, UniProt P35453 263-343, T313R), sequence (P35453 263-343 T313R): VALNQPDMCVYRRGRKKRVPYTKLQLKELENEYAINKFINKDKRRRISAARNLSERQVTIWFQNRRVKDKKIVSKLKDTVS
# HOXC10 (Homo sapiens, UniProt Q9NYD6 254-340), sequence (Q9NYD6 254-340): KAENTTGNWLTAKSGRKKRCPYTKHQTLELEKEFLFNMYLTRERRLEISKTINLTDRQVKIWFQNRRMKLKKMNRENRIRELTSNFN
# HOXD13 (Homo sapiens, UniProt P35453 263-343, T313A), sequence (P35453 263-343 T313A): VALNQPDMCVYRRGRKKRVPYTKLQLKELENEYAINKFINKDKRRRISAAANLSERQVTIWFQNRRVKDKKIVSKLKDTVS
# HOXD13 (Homo sapiens, UniProt P35453 263-343), sequence (P35453 263-343): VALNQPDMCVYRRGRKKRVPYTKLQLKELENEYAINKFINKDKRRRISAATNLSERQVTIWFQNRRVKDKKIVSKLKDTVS
# HOXC10 (Homo sapiens, UniProt Q9NYD6 254-340, K271E), sequence (Q9NYD6 254-340 K271E): as the sequence (Q9NYD6 254-340) above, with K18E counted along it
# PROP1 (Homo sapiens, UniProt O75360 56-141), sequence (O75360 56-141): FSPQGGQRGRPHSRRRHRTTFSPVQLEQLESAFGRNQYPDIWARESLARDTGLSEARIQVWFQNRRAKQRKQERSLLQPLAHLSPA
# HOXA2 (Homo sapiens, UniProt O43364 129-215, R185T), sequence (O43364 129-215 R185T): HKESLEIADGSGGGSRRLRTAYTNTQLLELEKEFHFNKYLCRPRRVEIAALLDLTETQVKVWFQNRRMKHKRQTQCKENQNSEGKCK
# PROP1 (Homo sapiens, UniProt O75360 56-141, F88S), sequence (O75360 56-141 F88S): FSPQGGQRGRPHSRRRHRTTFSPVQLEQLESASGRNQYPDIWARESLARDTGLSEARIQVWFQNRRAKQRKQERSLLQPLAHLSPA
# HOXA2 (Homo sapiens, UniProt O43364 129-215, R185K), sequence (O43364 129-215 R185K): as the sequence (O43364 129-215 R185T) above, with T57K counted along it
# PRRX1 (Homo sapiens, UniProt P54821 80-166), sequence (P54821 80-166): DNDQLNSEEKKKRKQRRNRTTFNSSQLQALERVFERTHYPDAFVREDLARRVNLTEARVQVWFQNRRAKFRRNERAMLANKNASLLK
# PRRX1 (Homo sapiens, UniProt P54821 80-166, F113S), sequence (P54821 80-166 F113S): as the sequence (P54821 80-166) above, with F34S counted along it
# HOXA2 (Homo sapiens, UniProt O43364 129-215, Y150S), sequence (O43364 129-215 Y150S): as the sequence (O43364 129-215 R185T) above, with Y22S, T57R counted along it
# ALX1 (Homo sapiens, UniProt Q15699 118-204, L144R), sequence (Q15699 118-204 L144R): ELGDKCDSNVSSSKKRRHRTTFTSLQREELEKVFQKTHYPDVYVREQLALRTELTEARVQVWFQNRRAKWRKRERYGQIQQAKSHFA
# ALX1 (Homo sapiens, UniProt Q15699 118-204), sequence (Q15699 118-204): as the sequence (Q15699 118-204 L144R) above, with R27L counted along it
# HOXA2 (Homo sapiens, UniProt O43364 129-215), sequence (O43364 129-215): as the sequence (O43364 129-215 R185T) above, with T57R counted along it
# VAX1 (Homo sapiens, UniProt Q5SQQ9 86-172), sequence (Q5SQQ9 86-172): as the sequence (Q5SQQ9 86-172 K157R) above, with R72K counted along it
# PROP1 (Homo sapiens, UniProt O75360 56-141, R99H), sequence (O75360 56-141 R99H): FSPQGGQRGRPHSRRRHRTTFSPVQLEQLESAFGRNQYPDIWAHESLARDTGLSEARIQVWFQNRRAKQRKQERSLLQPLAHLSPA
# ALX1 (Homo sapiens, UniProt Q15699 118-204, L144V), sequence (Q15699 118-204 L144V): as the sequence (Q15699 118-204 L144R) above, with R27V counted along it
# VAX1 (Homo sapiens, UniProt Q5SQQ9 86-172, T142I), sequence (Q5SQQ9 86-172 T142I): as the sequence (Q5SQQ9 86-172 K157R) above, with T57I, R72K counted along it
sequence,measurement,setting,value
GGAGGCCC,binding signal,HOXC10 [1],"10 upbm affinity estimate (log intensity, higher = more binding, comparable within an allelic series)"
same,binding signal,HOXD13 [2],"9.34 upbm affinity estimate (log intensity, higher = more binding, comparable within an allelic series)"
same,binding signal,HOXD13 [3],"9.46 upbm affinity estimate (log intensity, higher = more binding, comparable within an allelic series)"
same,binding signal,HOXC10 [4],"9.99 upbm affinity estimate (log intensity, higher = more binding, comparable within an allelic series)"
same,binding signal,HOXD13 [5],"9.59 upbm affinity estimate (log intensity, higher = more binding, comparable within an allelic series)"
TATGTGCA,binding signal,HOXC10 [1],"10.7 upbm affinity estimate (log intensity, higher = more binding, comparable within an allelic series)"
GAGGCCTC,binding signal,HOXC10 [1],"10.1 upbm affinity estimate (log intensity, higher = more binding, comparable within an allelic series)"
same,binding signal,NKX2-6,"9.72 upbm affinity estimate (log intensity, higher = more binding, comparable within an allelic series)"
same,binding signal,HOXC10 [4],"10.1 upbm affinity estimate (log intensity, higher = more binding, comparable within an allelic series)"
CTTTATGA,binding signal,HOXC10 [1],"12.2 upbm affinity estimate (log intensity, higher = more binding, comparable within an allelic series)"
same,binding signal,PRRX1 [6],"10 upbm affinity estimate (log intensity, higher = more binding, comparable within an allelic series)"
same,binding signal,HOXD13 [2],"10.5 upbm affinity estimate (log intensity, higher = more binding, comparable within an allelic series)"
same,binding signal,HOXD13 [3],"11.8 upbm affinity estimate (log intensity, higher = more binding, comparable within an allelic series)"
same,binding signal,HOXC10 [4],"11.6 upbm affinity estimate (log intensity, higher = more binding, comparable within an allelic series)"
same,binding signal,HOXD13 [5],"11.5 upbm affinity estimate (log intensity, higher = more binding, comparable within an allelic series)"
same,binding signal,PRRX1 [7],"11.2 upbm affinity estimate (log intensity, higher = more binding, comparable within an allelic series)"
ATTTATAG,binding signal,HOXC10 [1],"12.2 upbm affinity estimate (log intensity, higher = more binding, comparable within an allelic series)"
same,binding signal,ALX1 [8],"8.9 upbm affinity estimate (log intensity, higher = more binding, comparable within an allelic series)"
same,binding signal,HOXD13 [2],"11.1 upbm affinity estimate (log intensity, higher = more binding, comparable within an allelic series)"
same,binding signal,ALX1 [9],"9.04 upbm affinity estimate (log intensity, higher = more binding, comparable within an allelic series)"
same,binding signal,HOXD13 [3],"12.1 upbm affinity estimate (log intensity, higher = more binding, comparable within an allelic series)"
same,binding signal,HOXC10 [4],"11.4 upbm affinity estimate (log intensity, higher = more binding, comparable within an allelic series)"
same,binding signal,HOXD13 [5],"11.9 upbm affinity estimate (log intensity, higher = more binding, comparable within an allelic series)"
same,binding signal,ALX1 [10],"9.11 upbm affinity estimate (log intensity, higher = more binding, comparable within an allelic series)"
CCCCGGGC,binding signal,HOXC10 [1],"9.93 upbm affinity estimate (log intensity, higher = more binding, comparable within an allelic series)"
same,binding signal,HOXD13 [2],"9.37 upbm affinity estimate (log intensity, higher = more binding, comparable within an allelic series)"
same,binding signal,HOXD13 [3],"9.35 upbm affinity estimate (log intensity, higher = more binding, comparable within an allelic series)"
same,binding signal,HOXC10 [4],"9.89 upbm affinity estimate (log intensity, higher = more binding, comparable within an allelic series)"
same,binding signal,HOXD13 [5],"9.35 upbm affinity estimate (log intensity, higher = more binding, comparable within an allelic series)"
AGCGGGGG,binding signal,HOXC10 [1],"10.1 upbm affinity estimate (log intensity, higher = more binding, comparable within an allelic series)"
same,binding signal,PAX4 [11],"9.03 upbm affinity estimate (log intensity, higher = more binding, comparable within an allelic series)"
same,binding signal,PAX4 [12],"9.24 upbm affinity estimate (log intensity, higher = more binding, comparable within an allelic series)"
same,binding signal,PAX4 [13],"9.17 upbm affinity estimate (log intensity, higher = more binding, comparable within an allelic series)"
same,binding signal,PAX4 [14],"9 upbm affinity estimate (log intensity, higher = more binding, comparable within an allelic series)"
same,binding signal,HOXC10 [4],"9.93 upbm affinity estimate (log intensity, higher = more binding, comparable within an allelic series)"
same,binding signal,PAX4 [15],"9.11 upbm affinity estimate (log intensity, higher = more binding, comparable within an allelic series)"
same,binding signal,PROP1 [16],"6.68 upbm affinity estimate (log intensity, higher = more binding, comparable within an allelic series)"
same,binding signal,PROP1 [17],"6.47 upbm affinity estimate (log intensity, higher = more binding, comparable within an allelic series)"
same,binding signal,PROP1 [18],"6.14 upbm affinity estimate (log intensity, higher = more binding, comparable within an allelic series)"
same,binding signal,PAX4 [19],"9.16 upbm affinity estimate (log intensity, higher = more binding, comparable within an allelic series)"
GGCACGCC,binding signal,HOXC10 [1],"10 upbm affinity estimate (log intensity, higher = more binding, comparable within an allelic series)"
same,binding signal,HOXA2 [20],"6.97 upbm affinity estimate (log intensity, higher = more binding, comparable within an allelic series)"
same,binding signal,HOXA2 [21],"10.1 upbm affinity estimate (log intensity, higher = more binding, comparable within an allelic series)"
same,binding signal,HOXC10 [4],"10 upbm affinity estimate (log intensity, higher = more binding, comparable within an allelic series)"
same,binding signal,VAX1 [22],"6.93 upbm affinity estimate (log intensity, higher = more binding, comparable within an allelic series)"
same,binding signal,VAX1 [23],"7.04 upbm affinity estimate (log intensity, higher = more binding, comparable within an allelic series)"
same,binding signal,HOXA2 [24],"10.3 upbm affinity estimate (log intensity, higher = more binding, comparable within an allelic series)"
same,binding signal,HOXA2 [25],"7.03 upbm affinity estimate (log intensity, higher = more binding, comparable within an allelic series)"
same,binding signal,VAX1 [26],"6.97 upbm affinity estimate (log intensity, higher = more binding, comparable within an allelic series)"
